Source: PubChem BioAssay (several laboratories)
Hck Nef HTS = inhibitors of Nef-activated human Hck kinase, primary screen, biochemical, Z-Lyte FRET, 384-well, Hck-YEEI; Tyrosine-protein kinase HCK (Homo sapiens), P08631; Recombinant Hck-YEEI plus Nef, Z-Lyte FRET kinase assay; inhibition, % at 20 µM; actives 0.68% (n = 220,000); AID 463187, 2010;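 active means Hck-Nef kinase inhibition above about 50%, limit read from the data; inactive means inhibition below that limit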
Mcl1 Noxa PPI = Mcl-1/Noxa binding inhibitors, primary screen, biochemical, TR-FRET, 1536-well | Induced myeloid leukemia cell differentiation protein Mcl-1 (Homo sapiens), Q07820 | TR-FRET Mcl-1/Noxa peptide binding, 2 h | inhibition, % at 21.7 µM | actives 1.5% (n = 220,000) | AID 1022, 2008;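 active means compounds that cut the protein-peptide binding signal by more than 50% relative to plate controls in a single-dose test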;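 further: His-tagged Mcl-1 with rhodamine Noxa BH3 peptide and terbium anti-His antibody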
Target sequence (Q07820 whole entry, looked up): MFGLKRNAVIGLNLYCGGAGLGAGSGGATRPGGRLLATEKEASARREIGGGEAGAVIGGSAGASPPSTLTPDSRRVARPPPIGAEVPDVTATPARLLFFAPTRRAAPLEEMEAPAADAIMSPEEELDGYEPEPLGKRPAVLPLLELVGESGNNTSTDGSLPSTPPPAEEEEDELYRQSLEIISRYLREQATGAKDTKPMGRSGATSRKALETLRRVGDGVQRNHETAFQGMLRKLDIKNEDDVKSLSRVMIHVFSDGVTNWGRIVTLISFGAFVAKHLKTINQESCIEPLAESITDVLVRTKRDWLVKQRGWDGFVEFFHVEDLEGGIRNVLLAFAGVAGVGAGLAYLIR
Pf gamet viab = late stage P. falciparum gametocyte viability inhibitors, primary screen, ATP luminescence, HTS; P. falciparum stage V gametocytes, 24 h; actives 0.065% (n = 150,000); inhibition, % at 10.9 µM;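 active means inhibition above the mean plus 3 SD of compounds within the control limits, set per campaign, cut at about 38% in these data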
Bim-Mcl-1 = inhibitors of Bim peptide binding to Mcl-1, primary screen, biochemical, bead-based flow cytometry, multiplex. Induced myeloid leukemia cell differentiation protein Mcl-1 (Homo sapiens), Q07820. actives 0.1% (n = 190,000). Bim peptide-Mcl-1 binding. inhibition, % at 10 µM; in the data active means inhibition above about 40%
Mcl1-Bid inh = Mcl-1/Bid binding inhibitors, primary screen, biochemical, TR-FRET, 1536-well | Induced myeloid leukemia cell differentiation protein Mcl-1 (Homo sapiens), Q07820 | TR-FRET Mcl-1/Bid-Dy647 peptide binding | inhibition, % at 21.7 µM | actives 0.97% (n = 220,000);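 active means compounds that cut the binding signal by more than half at the single screening dose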;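 further: His-tagged Mcl-1 with europium anti-His antibody binding Bid BH3 peptide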
14-3-3 Bad inh = inhibitors of 14-3-3 zeta/Bad binding, primary screen, biochemical, TR-FRET, bovine 14-3-3 zeta. 14-3-3 protein zeta/delta (Bos taurus), P63103. TR-FRET 14-3-3zeta/Dy647-pBad peptide displacement, 1 h. inhibition, % at 21.7 µM. actives 0.71% (n = 220,000);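 active means inhibition above about 70%, limit read from the data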
Target sequence (P63103 whole entry, looked up): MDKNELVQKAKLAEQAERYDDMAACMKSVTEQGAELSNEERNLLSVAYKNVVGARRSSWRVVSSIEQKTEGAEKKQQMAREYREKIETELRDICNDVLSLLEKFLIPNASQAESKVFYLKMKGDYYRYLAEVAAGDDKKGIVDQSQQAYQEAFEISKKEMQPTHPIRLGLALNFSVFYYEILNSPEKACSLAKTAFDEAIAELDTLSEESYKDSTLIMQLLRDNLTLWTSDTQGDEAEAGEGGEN
Hits are given with their value; – = inactive; · = no result shown; [ ] = dose if it differs, or a comment. In the library only some 2.9% were active in any assay of this set; here they are far more common.

SMILES	Hck Nef HTS	Mcl1 Noxa PPI	Pf gamet viab	Bim-Mcl-1	Mcl1-Bid inh	14-3-3 Bad inh
CCOC(=O)Cc1csc(NC(=O)Cc2ccc(Cl)cc2)n1	–	–	–	·	55	–
CCc1ccccc1NS(=O)(=O)c1ccc2[nH]cc(C(=O)NC3CCCC3)c(=O)c2c1	–	71.7	–	–	65.9	–
O=C(O)c1ccc(-n2c(-c3cc(-c4ccco4)[nH]n3)n[nH]c2=S)cc1	–	–	·	–	–	–
COc1cc2c(cc1OC)CN(C(=S)Nc1ccc(C)cc1C)CC2	–	–	47.5	–	–	–
O=C(c1ccco1)N1CCN(Cc2ccc(Cl)cc2)CC1	–	–	–	–	–	78.2
Cn1nnnc1Sc1ncnc2scc(-c3cccc(C(F)(F)F)c3)c12	·	·	–	·	·	·
COc1ccc(C(=O)C2CCCN(C(=O)c3cccnc3OC)C2)c(C)c1 (centres undefined)	–	–	·	–	–	–
CN(C)c1ccc(N=Nc2nc3ccccc3n2C)cc1	–	–	49	·	–	–
COc1cc(NC(=O)C2CCN(S(=O)(=O)c3cccc4nonc34)CC2)cc(OC)c1	–	–	–	–	81	–
CNc1ccc(/C=C/C(=O)c2ccc3c(c2)OCCO3)cc1[N+](=O)[O-]	–	–	·	–	–	–
COc1ccc2[nH]c(=O)c(CN(CC3CCCO3)C(=S)Nc3ccc(C)cc3)cc2c1 (centres undefined)	–	–	–	–	–	–
O=C(CCSc1ccccc1)NCCSCc1ccco1	–	–	·	–	–	–
CCCN(C(=O)c1cc2c(s1)CCC2)c1c(N)n(Cc2ccccc2)c(=O)[nH]c1=O	–	62	–	·	–	–
Cc1ccc(CNC(=O)c2ccc3c(=O)[nH]c4c(C(=O)NCC5CCCO5)sc(=S)n4c3c2)cc1 (centres undefined)	57	74	–	–	–	–
O=C(NCc1ccccc1)c1ccc2c(=O)n(CC3CCCO3)c(=S)[nH]c2c1 (centres undefined)	–	–	–	–	–	–
COc1ccc(NC(=O)CN2C(=O)C(C)Oc3ccccc32)cc1 (centres undefined)	–	–	·	–	–	–
CC1CCc2c(C(=O)NCCN3CCOCC3)csc2C1 (centres undefined)	–	–	·	–	–	–
O=C(/C(=N/N=C/c1ccc(O)c(O)c1O)c1ccccc1)c1ccccc1	–	51.8	–	–	–	–
Cc1ccc(CNC(=O)c2ccc3c(=O)n(CC4CCCO4)c(=S)[nH]c3c2)cc1 (centres undefined)	–	–	–	–	–	–
O=C(CS(=O)(=O)Cc1ccccc1)N1CCc2ccccc2C1	–	–	·	–	–	–
Cc1ccc(-n2c(C)cc3c2CC(C)(C)CC3=O)cc1C	–	–	·	–	–	–
O=[N+]([O-])c1cc(S(=O)(=O)N2CCCCC2)ccc1NCCCN1CCOCC1	–	53.6	–	–	–	–
Cc1nc2c(c(=O)n1CCC1=CCCCC1)c1nc3ccccc3nc1n2/N=C/c1ccccc1	–	–	·	–	–	–
Cn1c(=O)nc2n(Cc3ccccc3)c3cccc(Cl)c3cc-2c1=O	–	–	–	–	62.0	–
Cc1nn(-c2ccccc2)c(N2CCCC2)c1/C=N/n1cnc2scc(-c3ccccc3)c2c1=O	–	–	·	–	–	–
SMILES	Hck Nef HTS	Mcl1 Noxa PPI	Pf gamet viab	Bim-Mcl-1	Mcl1-Bid inh	14-3-3 Bad inh
CC1(C)CC(=O)C=C(Nc2cc(-c3ccccc3)[nH]n2)C1	–	–	–	–	–	–
NC(=O)C1CCN(S(=O)(=O)c2cccc(C(=O)O)c2)CC1	–	–	–	–	–	–
CCC(=O)NC(c1ccc(N(C)C)cc1)c1c(O)ccc2ccccc12 (centres undefined)	–	51	–	–	–	–
O=C(Nc1cc(C(F)(F)F)ccc1N1CCOCC1)c1ccc2ccccc2n1	–	67.7	–	–	–	–
CCc1ccc(N2C(=O)Cc3c2nc(N)c(C#N)c3N)cc1	–	–	·	–	–	–
O=C(/C=C/c1ccc2c(c1)OCO2)NCCSCc1cccc(Cl)c1	–	–	–	–	–	–
O=C(NCCCN1CCOCC1)c1ccccc1	–	–	·	–	–	80.7
Cc1cccc(-n2cc(-c3ccc([N+](=O)[O-])cc3)[nH]c2=S)c1	–	51.7	–	–	–	–
CCOc1ccc(-c2ccc(/C=C3/C(=N)N4C=CSC4=NC3=O)o2)c([N+](=O)[O-])c1	–	129	–	–	89	84[fluorescence artefact?]
c1ccc2[nH]c(SCc3cn4cccnc4n3)nc2c1	–	–	–	–	–	–
O=C(COC(=O)C12CC3CC(CC(C3)C1)C2)Nc1ccc(OC(F)F)cc1	–	–	–	–	–	–
CNc1ccc(Br)cc(C(=O)/C=C/c2ccc(OC)cc2)c1=O	–	62.6	–	–	–	–
Cc1cccn2c(=O)c3cc(C(=O)NCC4CCCO4)c(=N)n(Cc4cccnc4)c3nc12 (centres undefined)	118	–	·	–	–	–
O=C(N/N=C/c1ccc(Sc2ccccn2)o1)c1cc2ccccc2cc1O	–	–	·	–	–	–
Cc1ccc(C(C)C)c(OCc2ccc(C(=O)N/N=C/c3ccc(O)cc3O)cc2)c1	–	86.3	·	–	51.6	–
O=C(CCCN1C(=O)/C(=C\c2cccc(Br)c2)SC1=S)Nc1cccnc1	–	–	–	–	59.4	–
CCn1c(N)c(C(=O)NCC2CCCO2)sc1=S (centres undefined)	–	–	·	–	–	–
COc1ccccc1N1CCN(C(=O)CN2C(=O)c3ccccc3C2=O)CC1	–	–	–	–	–	–
COc1ccccc1-c1ccc(/C=C2/C=C(C)OC2=O)o1	–	–	·	–	–	–
Cc1ccc(-n2c(C(C)n3nc(C)c([N+](=O)[O-])c3C)n[nH]c2=S)cc1 (centres undefined)	–	–	–	–	–	–
Cc1ccc(CC(=O)OCC(=O)NC2CCCC(C)C2C)cc1C (centres undefined)	–	–	·	–	–	–
C#CCOCCOCCOCCNc1nc(N2CCN(C(=O)C(Cc3ccc(O)cc3)n3cc(C(N)CC(C)C)nn3)CC2)nc(N2CCN(C(=O)C(Cc3cc4ccccc4[nH]3)n3cc(C(N)Cc4ccc(O)cc4)nn3)CC2)n1 (centres undefined)	–	–	·	–	96	–
Cc1cc(C(F)(F)F)c2c(C)nn(-c3ccccc3)c2n1	·	·	–	·	·	·
Cc1ccccc1NS(=O)(=O)c1ccc(C2CNC(=O)C2)cc1 (centres undefined)	–	–	–	–	–	–
Clc1ccc(-c2nnc(Sc3nc4ccccc4o3)c3ccccc23)cc1	–	–	–	–	–	–
SMILES	Hck Nef HTS	Mcl1 Noxa PPI	Pf gamet viab	Bim-Mcl-1	Mcl1-Bid inh	14-3-3 Bad inh
CCn1c(=S)[nH]c2scc(-c3cccs3)c2c1=O	–	–	–	–	–	–
O=C(COC(=O)CCCc1c[nH]c2ccccc12)Nc1ccc2c(c1)OCO2	–	56	·	–	–	–
CCOC(=O)CCNCc1ccc(OC)c(OC)c1	–	54	–	·	–	–
N#Cc1c(NC(=O)CSc2ncnc3sccc23)oc(-c2ccco2)c1-c1ccco1	–	97	–	–	–	–
Cc1ccc2cc(/C=N/NC(=O)CN3CCOCC3)c(Cl)nc2c1	–	–	·	–	74	–
Cc1ccc(/C(O)=C2/C(=O)C(=O)OC2c2ccc(Cl)cc2)cc1 (centres undefined)	–	–	·	–	–	–
C=C(C)C(=O)Nc1cccc(C2=NOC3(C2)C[C@H](C(N)=O)N(C(=O)CC)C3)c1 (some centres undefined)	–	69.3	·	·	–	–
